Measured values reported in PubChem BioAssay AID651965 (National Center for Advancing Translational Sciences (NCATS), 2013).
Among all 340,000 compounds or so, about 6,400 (1.9%) were called active. Where a call stands in place of a potency, no number is given. Roughly 4% stayed inconclusive and do not appear here. Calls come from the whole dose curve; as a rule, active = well fitted falling curve with a large enough effect; inconclusive = small, poorly fitted or top-dose-only effect; inactive = no such curve, though single readings can be large or run the other way. The full list was thinned out, with actives kept by preference.
Note: the source files actives as falling curves though it sought activators and does not explain the sign; nearly all actives have a fitted effect of over 65% in size.

Each compound was assayed against ATP-dependent Clp protease proteolytic subunit (Bacillus subtilis (strain 168)) (UniProt P80244) (assay: qHTS Assay for Activators of ClpP). Settings: purified B. subtilis ClpP, FRET peptide cleavage, 20 min; series mostly up to 57.5 µM.
ATP-dependent Clp protease proteolytic subunit (Bacillus subtilis (strain 168)), sequence (P80244 whole entry, looked up): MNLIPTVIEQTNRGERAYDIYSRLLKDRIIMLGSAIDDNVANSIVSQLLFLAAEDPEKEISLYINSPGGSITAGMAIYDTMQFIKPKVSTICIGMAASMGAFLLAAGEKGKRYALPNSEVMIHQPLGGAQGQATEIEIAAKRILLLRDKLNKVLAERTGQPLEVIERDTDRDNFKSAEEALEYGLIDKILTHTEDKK
Text: The Clp protease proteolytic subunit (ClpP) is the core unit of the Clp complex belonging to the peptidase family S14 that hydrolyzes protein into small peptides in the presence of ATP and magnesium. It is ubiquitously expressed and is the major protease in bacteria. […] Unlike common antibiotics that simply interfere with the essential enzyme activity, ADEP binding activates the ClpP core in the absence of the regulatory Clp-ATPases leading to uncontrolled proteolysis and eventually cell death. Activators binding to the docking site on ClpP can also block formation of the ClpXP and ClpA/C-P holoenzyme complexes interfering with the normal biological functions of ClpP and thus have the potential to become new anti-microbials.
To identify activators of ClpP, a FRET based quenching reversal assay was developed using a purified B. subtilis ClpP and a decapeptide substrate (FRET-FV). The FRET-FV is tagged with a fluorescent molecule amino benzoic acid (donor) at the N-terminus and a nitrotyrosine quencher (acceptor) at the C-terminus. FRET-FV cleaves upon activation of ClpP with ADEP treatement and reverses the quenching effect of the nitrotyrosine causing an increase in fluorescence emission signal at 430nm. This assay was used to screen the Molecular Libraries Small Molecule Repository (MLSMR).
NIH Molecular Libraries Probe Production Centers Network [MLPCN]
NIH Chemical Genomics Center [NCGC]
Assay Submitter (PI): Michael Maurizi, National Cancer Institute
Two and a half microL/well of purified enzyme solution (final concentrations 10 microg/mL B. subtilis ClpP in 100 mM Tris/HCl pH8, 100 mM KCl, 0.05% low protease BSA, 2.5% glycerol, 0.01% Tween-20 buffer) was dispensed into 1536-well assay plates (Greiner, black solid, medium-binding plates) with Aurora Discovery BioRAPTR Flying Reagent Dispenser (FRD, Beckton-Dickenson). Compound solution (23 nL) was transferred to the assay plate using Kalypsys pin tool equipped with a 1536-pin tool. […] FRET signals at time 0 and after 20 min room temperature incubation were obtained using the PerkinElmer Envision plate reader with 320nm excitation and 430nm emission filters. Delta FRET value (Time 20 - Time 0) was calculated and normalized to the delta FRET value of positive control ADEP (5.8 microM final concentration) and negative control DMSO and no enzyme wells.
In the case of CC(=CCOc1ccc2ccc(=O)oc2c1)C1=CC(=O)C(C)(C)O1, the Potency is reported as “inactive”.
For O=C(NC1CCCCC1)N1Cc2cc(N3CCCCC3)ccc2-n2nncc2C1, the Potency was “inactive”.
In the case of COC(=O)C1=C(c2ccc(OCc3ccccc3)cc2)C[C@@H]2CC[C@H]1N2C(=O)NCc1cccc(F)c1, the Potency is reported as “inactive”.
In the case of CCOC(=O)c1c(N)n(Cc2ccccc2)c2nc3ccccc3nc12, the Potency is reported as 28.2 µM (active).
In the case of CCOC(=O)c1c(N)n(CCN2CCOCC2)c2nc3ccccc3nc12, the Potency is reported as 25.1 µM (active).
In the case of CCOC(=O)c1c(-c2ccccc2)oc2ccc(OC(=O)N(C)C)cc12, the Potency is reported as 3.16 µM (active).
With O=C(c1cc2nc(-c3ccccc3)cc(-c3ccccc3)n2n1)N1CCC2(CC1)OCCO2 the Potency was 35.5 µM (active).
For CC(=O)NCC1=C(c2ccc3ccccc3c2)C[C@@H]2CC[C@H]1N2Cc1ccco1, the Potency was “inactive”.
For S=C(NCCc1ccccc1)N1Cc2cc(N3CCOCC3)ccc2-n2nncc2C1, the Potency was “inactive”.
With COc1cccc(C(c2nnnn2-c2ccc3c(c2)OCCO3)N2CCC3(CC2)C(=O)NCN3c2ccccc2)c1OC (configuration not stated) the Potency was “inactive”.
For CC/C(=N\NC(=O)c1ccccc1O)c1c(O)n(Cc2ccccc2)c(=O)[nH]c1=O, the Potency was “inactive”.
With CC1C(=O)OC2CCN3CC=C(COC(=O)C(C)(O)C1(C)O)C23 (configuration not stated) the Potency was “inactive”.
In the case of O=C(Nc1ccc(Cl)cc1C(=O)c1ccccc1)c1cc(Cl)cc(Cl)c1, the Potency is reported as “inactive”.
In the case of CC(=O)OC1C2(CC3N4C(=O)C5(CO)SSC4(CC31O)C(=O)N5C)OC(C)C(C)(C)C2=O (configuration not stated), the Potency is reported as “inactive”.
In the case of COC(=O)C1=C(c2ccccc2)C[C@@H]2CC[C@H]1N2C(=O)NCc1ccco1, the Potency is reported as “inactive”.
For CC(C(=O)Nc1ccc(Cl)cc1Cl)N1CC=C(c2ccccc2)CC1 (configuration not stated), the Potency was 28.2 µM (active).
With CCOC(=O)[C@]12Cc3cc(OC)ccc3[C@H]1N(C(C)C)C(=O)c1ccccc12 the Potency was “inactive”.
In the case of c1cc2c(cc1C1OCC3C(c4ccc5c(c4)OCO5)OCC13)OCO2 (configuration not stated), the Potency is reported as “inactive”.
With COc1ccc(NC(=O)N2Cc3ccccc3-n3nncc3C2)cc1 the Potency was “inactive”.
For Cc1ccc(Cn2c(C)c3cnn(CC(=O)N4CCC5(CC4)OCCO5)c(=O)c3c2C)cc1, the Potency was “inactive”.
In the case of COC(=O)COc1cc(C)cc2oc(=O)c3c(c12)CCCC3, the Potency is reported as “inactive”.
With O=c1[nH]c2ccccc2n1C1CCN(C(c2ccccc2)c2nnnn2Cc2ccccc2)CC1 (configuration not stated) the Potency was “inactive”.
In the case of O=C(c1cc(-c2ccncc2)nc2ccccc12)N1CCC2(CC1)OCCO2, the Potency is reported as 28.2 µM (active).
CCn1cc(CN2CCCC(C(=O)c3cccc(C(F)(F)F)c3)C2)cn1 (configuration not stated) was tested, and the Potency was “inactive”.
CCOC(=O)c1cccc(C2=C(CNC(=O)c3ccncc3)[C@H]3CC[C@@H](C2)N3Cc2ccccc2)c1 was tested, and the Potency was “inactive”.
O=C(CCCn1c(=O)[nH]c2cc(Cl)ccc2c1=O)N1CCC2(CC1)OCCO2 was tested, and the Potency was 28.2 µM (active).
COC(=O)C[C@H]1CC[C@H]2NC[C@@H](O)COC[C@@H]2O1 was tested, and the Potency was “inactive”.
With O=c1[nH]c2ccccc2n1C1CCN(C(c2ccnc3ccccc23)c2nnnn2Cc2ccccc2)CC1 (configuration not stated) the Potency was “inactive”.
In the case of CN(C)C(=O)Oc1ccc2c(c1)O/C(=C\c1ccccc1)C2=O, the Potency is reported as “inactive”.
With Cc1nc2nc(C)c(CCC(=O)N3CCC4(CC3)OCCO4)c(C)n2n1 the Potency was “inactive”.
For c1ccc(N2Cc3ccccc3-n3nncc3C2)nc1, the Potency was “inactive”.
For CCC(C)(O)C(=O)OC1C(=O)OC2CC3C(C)=CC(=O)C(O)C3(C)C3C4(O)OCC23C1C(C)C4O (configuration not stated), the Potency was “inactive”.
With Cc1ncoc1C(=O)NCC1=C(c2cccc3ccccc23)C[C@@H]2CC[C@H]1N2Cc1ccco1 the Potency was “inactive”.
With COC1C(O)C(C)OC(OC2CCC3(C=O)C(CCC4C3CCC3(C)C(C5=CC(=O)OC5)CCC43O)C2)C1O (configuration not stated) the Potency was “inactive”.
In the case of Cc1ccc(-c2cc(C(=O)N3CCC4(CC3)OCCO4)no2)cc1, the Potency is reported as “inactive”.
COc1ccc(S(=O)(=O)NCc2ccc(C(=O)N3CCC4(CC3)OCCO4)cc2)cc1 was tested, and the Potency was “inactive”.
With C[C@H]1CN([C@@H](C)CO)C(=O)CCCn2nncc2CO[C@H]1CN(C)C(=O)Oc1cccc2ccccc12 the Potency was “inactive”.
